TEAD-YAP block: TEAD-YAP interaction inhibition, primary screen, TEAD-YAP interaction inhibitor project, luminescence, HEK-TIYL cells; TEAD-Gal4/YAP UAS-luciferase luminescence; inhibition, % at 9.12 µM; actives 1.4% (n = 640,000); AID 1259422, 2018; in the data active means inhibition above about 32%;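 further: 0% = median of test compound wells and 100% = reference inhibitor wells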
MITF primary: MITF inhibitors, primary screen, biochemical, AlphaScreen, human. AID 1259374, 2018. AlphaScreen MITF homodimerization, bead proximity signal. Microphthalmia-associated transcription factor (Homo sapiens), O75030. actives 0.91% (n = 650,000). inhibition, % at 2.6 µM; in the data active means inhibition above about 50%;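 further: 0% = vehicle wells with protein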
Target sequence (O75030 whole entry, looked up): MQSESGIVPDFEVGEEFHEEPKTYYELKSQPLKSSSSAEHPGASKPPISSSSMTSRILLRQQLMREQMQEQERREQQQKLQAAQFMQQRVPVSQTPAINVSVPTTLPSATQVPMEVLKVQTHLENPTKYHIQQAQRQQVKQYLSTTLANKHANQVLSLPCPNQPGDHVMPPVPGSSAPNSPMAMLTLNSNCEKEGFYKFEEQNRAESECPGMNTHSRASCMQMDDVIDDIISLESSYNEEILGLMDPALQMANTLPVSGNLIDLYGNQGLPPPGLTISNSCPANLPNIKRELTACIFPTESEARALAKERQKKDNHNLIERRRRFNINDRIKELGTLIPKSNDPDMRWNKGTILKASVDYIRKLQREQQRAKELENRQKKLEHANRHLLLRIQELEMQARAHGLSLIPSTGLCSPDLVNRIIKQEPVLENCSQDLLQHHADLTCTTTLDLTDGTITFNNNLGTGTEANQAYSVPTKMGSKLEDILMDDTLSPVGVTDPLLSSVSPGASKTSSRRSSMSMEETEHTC
FBW7 activator: FBW7 E3 ligase activators, primary screen, biochemical, AlphaScreen, human. actives 0.13% (n = 650,000). F-box/WD repeat-containing protein 7 (Homo sapiens), Q969H0. AlphaScreen FBW7–phospho-cyclin E peptide binding, activator screen. normalized activity (activation), % at 26.1 µM; in the data active means normalized activity above about 1.9%;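 further: purified mutant Fbw7 with reduced substrate affinity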
GPR151 ag: activators of human GPR151, primary screen, cell-based, PathHunter beta-arrestin, luminescence | G-protein coupled receptor 151 (Homo sapiens), Q8TDV0 | activation, % at 11.2 µM | actives 1% (n = 650,000) | PathHunter beta-arrestin GPR151 cells; in the data active means activation above about 4.9%;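 further: 0% = median of compound wells and 100% = cells with positive control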
GPR151 confirm: GPR151 activators, triplicate retest, confirmation, cell-based, PathHunter beta-arrestin, luminescence; shares compounds with GPR151 ag; GPR151 PathHunter beta-arrestin cells, 90 min; % of EA-reagent control over plate median; activation, % at 11.2 µM; 6,700 tested, under 10 active; AID 1508609, 2020;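 active means mean percent activation across replicates above the confirmation screen cutoff of 4.91%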
GPR119 ag: GPR119 activators in beta-arrestin cells, counter-screen for GPR151 activator project, cell-based, PathHunter beta-arrestin, luminescence, triplicate. shares compounds with GPR151 ag. 90 min; 0 = compound-well median, 100 = enzyme-acceptor control. activation, % at 11.2 µM. actives 0.3% (n = 6,700);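 active means mean percent activation in the counterscreen above 29.09%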;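 further: counterscreen on off-target GPR119 to flag nonselective hits from the GPR151 activator screen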
* marks the source's active call; other numbers are inactive results; x = no result given; ! = a repeat was not active. This is a sample that favours compounds with a hit; in the whole collection about 3.5% have one here.

SMILES	TEAD-YAP block	MITF primary	FBW7 activator	GPR151 ag	GPR151 confirm	GPR119 ag
Cc1ccc(CN2CCc3nnc(CNC(=O)c4ccccn4)n3CC2)cc1	11	8	0	-1	x	x
CN1CCN(c2cc(N3CCN(CCC#N)CC3)c([N+](=O)[O-])cc2F)CC1	9	5	0	0	x	x
O=S(=O)(Cc1ccc(Cl)cc1)N1CCN(Cc2ccccc2)CC1	-1	0	1	1	x	x
COc1ccc(/C(C)=N\NC(=O)c2cccc(I)c2)c(OC)c1	-3	-3	0	0	x	x
COc1cc(Nc2nc(-c3ccc(N4CCOCC4)nc3)nc3c2ncn3Cc2ccc(C(F)(F)F)cc2)cc(OC)c1OC	-7	8	0	6.6*	-1	-7
CCCNC(=O)CSc1nc2ccccc2n1CC(=O)NC1CCCC1	-8	-27	0	7.8*	0	-2
CC(C)=CCN1CCN(Cc2sccc2C)CC1CCO (centres undefined)	-14	0	0	12*	2	15
COCC(C)NCC(O)COc1cc(Cl)ccc1Cl (centres undefined)	2	18	0	14*	1	7
Cc1cc(C(=O)N(CC#N)CC#N)ccc1[N+](=O)[O-]	-8	-6	0	7.7*	0	5
O=C(N/N=C/c1cc([N+](=O)[O-])ccc1O)N/N=C/c1cc([N+](=O)[O-])ccc1O	0	-1	0	1	x	x
O=C(CN(c1ccc(Cl)c(C(F)(F)F)c1)S(=O)(=O)c1ccccc1)NCc1ccccn1	-4	7	0	0	x	x
O=C(Cn1nnc2ccccc2c1=O)N1CCc2ccccc2C1	-4	-4	0	1	x	x
COc1cc(CN2CCN(Cc3ccc(F)cc3)C(CCO)C2)cc(OC)c1O (centres undefined)	-2	11	0	0	x	x
COc1cccc(C(=O)/C=C/Nc2ccc(N(C)C)cc2)c1	-9	11	0	-1	x	x
CCc1ccccc1NC(=O)CSC1=C(C#N)C(c2cc(OC)c(OC)c(OC)c2)C(C(=O)OC)C(=O)N1 (centres undefined)	-9	3	0	0	x	x
c1cc(Nc2ccc(N3CCOCC3)cc2)nc(Nc2ccc(N3CCOCC3)cc2)n1	14	9	0	3	x	x
Cc1nc2sc(C(=O)Nc3cccc(C(F)(F)F)c3)c(C)c2c(=O)[nH]1	2	11	0	6.5*	1	-4
Cc1csc(SCC(=O)Nc2ccccn2)n1	-3	2	0	6.2*	-1	-12
Cc1[nH]c2ccccc2c1C(O)c1ccccn1 (centres undefined)	-1	-13	0	-1	x	x
Cc1nc2c(C(=O)N3CCCC3)cnn2c(C)c1Cc1cccc(Cl)c1	-14	15	0	5.5*	1	14
CCCCc1nnc2sc(NC(=O)c3ccc(F)cc3)nn12	1	-11	0	5.6*	0	-7
Cc1[nH]c2ccccc2c1C(=O)CSc1nnc(-c2cccnc2)o1	-3	5	0	0	x	x
c1cncc(-c2cc(NCc3ccco3)nc(-c3ccncc3)n2)c1	3	18	0	5.1*	-1	-16
O=C(NS(=O)(=O)c1ccccc1)c1ccccc1O	2	-11	0	5.6*	0	-5
Cc1ccc(-c2nnc(Cc3ccccc3)o2)cc1	-58	-10	0	-2	x	x
SMILES	TEAD-YAP block	MITF primary	FBW7 activator	GPR151 ag	GPR151 confirm	GPR119 ag
CC1=C(C(=O)O)N2C(=O)[C@@H](NC(=O)C(N)C3=CCC=CC3)[C@H]2SC1 (some centres undefined)	3	2	1	8.4*!	1	11
COc1cc(Nc2nc(C)cc(NC3CC3)n2)cc(OC)c1OC	11	3	0	5.9*	1	1
COc1ccc2ccccc2c1/C=C1\C(=O)NC(=O)N(c2ccc([N+](=O)[O-])cc2)C1=O	8	10	0	6.7*	0	0
COc1cc(/C=C2/NC(=O)N(CC(=O)Nc3cccc(C)c3)C2=O)ccc1OC(C)C	6	5	0	-2	x	x
COc1cc2[nH]c(=O)n(CCC(=O)NC3CCCc4ccccc43)c(=O)c2cc1OC (centres undefined)	6	7	0	0	x	x
O=C(O)COc1ccc(C2C3=C(CCCC3=O)OC3=C2C(=O)CCC3)cc1	0	2	0	6.2*	1	0
COc1cccc(NC(=O)CSc2nc3ccc(N4C(=O)c5ccccc5C4=O)cc3s2)c1	2	-1	0	0	x	x
C/C(=N\NC(=O)COc1ccccc1[N+](=O)[O-])c1ccc(Cl)cc1	-17	-11	0	7.1*	0	-1
Cc1ccc(NC(=O)CSc2nc3c(c(=O)n2C)SCC3)c(C)c1	25	5	0	7.4*	0	6
CN(c1ccc(F)cc1)S(=O)(=O)c1ccc2[nH]cc(C(=O)N3CCCCCC3)c(=O)c2c1	2	6	0	0	x	x
O=C(c1ccc(C(=O)n2nnc3ccccc32)cc1)n1nnc2ccccc21	-8	3	0	-1	x	x
CCOC(=O)C1=C(C)NC2=C(C(=O)C(C(=O)OCC)C(c3ccccc3OC)C2)C1c1ccc(OCc2ccccc2)c(OC)c1 (centres undefined)	0	5	0	8.7*	0	-4
O=C1C2C3CCC(C3)C2C(=O)N1c1ccc(Oc2ccc(Cl)cc2)cc1 (centres undefined)	-13	11	0	0	x	x
Cc1ccc(C(=O)Nc2ccc(-c3nc4ccccc4o3)cc2)c(Cl)c1	-9	-3	1	6.5*	1	10
CCCCCCCC1=NN2C(=N)/C(=C/c3ccc(N(C)C)cc3)C(=O)N=C2S1	-3	17	0	5.7*	0	12
CNC(=O)c1ncccc1Nc1cc(Nc2ccc(C(=O)N(C)C)cc2OC)ncc1C(F)(F)F	-13	-4	0	0	x	x
Cc1oc2ccc(NS(=O)(=O)c3cccs3)cc2c1C(=O)OCc1ccccc1	-3	-14	0	0	x	x
O=C(Nc1ccccc1C(F)(F)F)c1cc2n(n1)C(C(F)(F)F)CC(c1cccs1)N2 (centres undefined)	-15	0	0	0	x	x

Compound activity from PubChem BioAssay.
